Source: PubChem BioAssay (NCATS)
Records with an inconclusive call do not appear. Unmarked numbers belong to inactive results. The source made the active and inactive calls. Calls come from the whole dose curve; as a rule, active = well fitted curve in the direction sought with a large enough effect in the signal ratio, with a control signal flat (not every such curve was filed as active); inconclusive = small, poorly fitted or top-dose-only effect, or effect the other way, or a change in a side signal; inactive = no such curve, though single readings can be large or run the other way; the % refers to the signal ratio.

Target: Peroxisome proliferator-activated receptor gamma (Homo sapiens) (UniProt P37231)
Experiment: qHTS assay for small molecule agonists of peroxisome proliferator-activated receptor gamma signaling (AID 588536)
Settings: HEK293 PPARg-UAS-bla, beta-lactamase ratio, 16 h, percent of rosiglitazone response, DMSO as zero; series mostly up to 76.7 µM; activation: at the top concentration
Source text: NIH Chemical Genomics Center [NCGC] U.S. Environmental Protection Agency [EPA] National Institutes of Environmental Health Sciences [NIEHS] National Toxicology Program [NTP] NCGC Assay Overview The Peroxisome proliferator-activated receptors (PPARs) are lipid-activated transcription factors of the nuclear receptor superfamily with three distinct subtypes namely PPAR alpha, PPAR delta (also called PPAR beta) and PPAR gamma. All these subtypes heterodimerizes with Retinoid X receptor (RXR) and these heterodimers regulate transcription of various genes. PPAR-gamma (glitazone receptor) agonists have been used in the treatment of type 2 diabetes and dyslipidaemia. It is involved in the regulation of glucose and lipid metabolism. PPAR-gamma activates certain genes like Paraoxonase 1 which is responsible for hydrolyzing organophosphates. PPAR-gamma agonists may also be therapeutically important in the treatment of coronary artery disease, obesity and cancer and atherosclerosis.
NCGC Assay Protocol Summary Using a beta-lactamase reporter-gene under control of Peroxisome Proliferator-Activated-gamma (PPAR-gamma) response element, a cell-based assay [GeneBLAzer PPAR-gamma-UAS-bla assay developed by Invitrogen] was used to measure PPAR-gamma ligands signaling. GeneBLAzer PPAR-gamma-UAS-bla-HEK293 cells were used with assay medium containing 1% charcoal/dextran treated FBS. The assay was performed in clear bottom black Greiner 1536-well plates. Rosiglitazone was used in the screen as the positive control. Library compounds were measured for their ability to stimulate the reporter gene activity. Compounds were screened in a titration series in 1536-well format. The fluorescence intensity (405 nm excitation, 460/530 nm emission) was measured using an EnVision plate reader. Data was normalized relative to Rosiglitazone control (2 uM, 100%), and DMSO only wells (basal, 0%). Concentration-response titration points for each compound were fitted to the Hill equation yielding concentrations of half-maximal stimulation (EC50) and maximal response (efficacy) values. qHTS protocol for PPAR-gamma beta-lactamase assay in agonist mode [Step] [Parameter] [Value] [Description] 1. Reagent; 6 uL; 3000 cells/well 2. Incubation; 37 C for 6 - 6.5 hrs 3. Compounds; 23 nL; 0.59 nM to 92 uM 4. Controls (Rosiglitazone); 23 nL, - One column with dose response, start 19 uM, 1:3 dilutions in duplicates - Final concentrations of 2 uM and 0.5 uM in two columns 5. Incubation; 37 C for 16 hrs 6. Detection reagent; 1 uL of CCF4-dye 7. Incubation; RT for 2 hrs 8. Detection; Fluorescence; Envision plate reader

Chain of Peroxisome proliferator-activated receptor gamma (Homo sapiens) (P37231 whole entry, looked up): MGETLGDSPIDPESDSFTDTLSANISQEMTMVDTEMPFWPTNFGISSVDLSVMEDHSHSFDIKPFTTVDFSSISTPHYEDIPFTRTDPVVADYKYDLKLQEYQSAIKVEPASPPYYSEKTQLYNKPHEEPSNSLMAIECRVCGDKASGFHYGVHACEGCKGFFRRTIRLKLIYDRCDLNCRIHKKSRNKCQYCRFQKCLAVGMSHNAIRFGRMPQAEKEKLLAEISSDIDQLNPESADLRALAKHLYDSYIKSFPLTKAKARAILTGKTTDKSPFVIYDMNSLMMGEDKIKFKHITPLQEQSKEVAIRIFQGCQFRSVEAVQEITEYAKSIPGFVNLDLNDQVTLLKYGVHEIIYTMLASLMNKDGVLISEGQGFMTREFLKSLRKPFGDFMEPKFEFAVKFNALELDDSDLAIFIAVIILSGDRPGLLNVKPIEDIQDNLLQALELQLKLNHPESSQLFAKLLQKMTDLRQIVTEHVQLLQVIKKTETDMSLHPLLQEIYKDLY

Row | SMILES | activation [%] | outcome
1 | Nc1ccc(C(=O)O)cc1 | 0.742 | 
2 | O=C(O)CCCCC(=O)O | 1.18 | 
3 | CN(C)/N=N/c1nc[nH]c1C(N)=O | -1.72 | 
4 | CCCCCCc1ccc(O)cc1O | -5.9 | 
5 | C=CCc1ccc(O)c(OC)c1 |  | inactive
6 | CC(C)(Oc1ccc(Cl)cc1)C(=O)O | 8.98 | 
7 | CN(C)C(=S)SC(=S)N(C)C | 1.08 | 
8 | Cc1cc(=O)n(-c2ccccc2)n1C | -6.87 | 
9 | C[C@H]1C[C@H]2[C@@H]3CCC4=CC(=O)C=C[C@]4(C)[C@@]3(Cl)[C@@H](O)C[C@]2(C)[C@@]1(O)C(=O)CO | -4.5 | 
10 | CC(=O)Oc1ccc(C(c2ccc(OC(C)=O)cc2)c2ccccn2)cc1 | -8.18 | 
11 | CC(C)(C)CC(C)(C)c1ccc(OCCOCC[N+](C)(C)Cc2ccccc2)cc1 | -10.5 | 
12 | Oc1ccc(Cl)cc1Sc1cc(Cl)ccc1O | -12.9 | 
13 | O=c1ccc2ccccc2o1 |  | inactive
